High-throughput results (PubChem)
The list is not random: actives were taken first. Their share in the collection is about 1.9%.
PME-1 inh = PME-1 (human) inhibition; recombinant PME-1, FP-Rh probe fluorescence polarization; inhibition, % at 5.9 µM; actives 0.53% (n = 320,000); AID 2130;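 active = inhibition above the campaign mean of all compounds plus 3 SD, cut at about 26% in these data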;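 note: competitive labeling of PME-1 active site by serine hydrolase directed probe; 0% = PME-1 with DMSO and 100% = wells lacking PME-1 enzyme; inhibitors block probe labeling so polarization falls and inhibition rises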
PREPL inh = human PREPL enzyme inhibition; Q4J6C6; recombinant PREPL, fluorescence polarization activity-based probe; inhibition, % at 5.96 µM; actives 0.68% (n = 320,000); AID 2751;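 note: 0% = enzyme with DMSO and 100% = wells lacking enzyme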
GSTO1 counter = blocks human GSTO1 in RBBP9 counter-screen | P78417 | recombinant GSTO1, activity-based probe fluorescence polarization | inhibition, % at 5.96 µM | actives 1.1% (n = 300,000) | AID 1974;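 active = inhibition above the campaign mean inhibition plus 3 SD, cut at about 35% in these data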;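 note: 0% = GSTO1-1 with DMSO and 100% = wells lacking GSTO1-1 enzyme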
Target sequence (P78417 whole entry, looked up): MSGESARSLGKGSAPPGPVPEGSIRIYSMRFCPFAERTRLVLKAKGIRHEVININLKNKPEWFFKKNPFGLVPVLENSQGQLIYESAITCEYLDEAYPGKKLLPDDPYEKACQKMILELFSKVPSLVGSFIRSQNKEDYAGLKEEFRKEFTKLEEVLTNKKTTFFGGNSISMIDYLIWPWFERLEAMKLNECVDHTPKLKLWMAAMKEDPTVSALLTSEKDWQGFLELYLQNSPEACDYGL
Fam108B counter = Fam108B inhibition, counter-screen for RBBP9 inhibitors; actives 0.33% (n = 300,000); inhibition, % at 9.51 µM; recombinant Fam108B, FP-Rh probe fluorescence polarization;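 active = inhibition above the screen mean inhibition plus 3 SD, computed separately per campaign, cut at about 18% in these data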;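 note: inhibitors lower polarization as less probe binds the enzyme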
LYPLA2 counter = LYPLA2 (human) inhibition in PME1 counter-screen; O95372; recombinant LYPLA2, FP-Rh probe fluorescence polarization; inhibition, % at 5.9 µM; actives 0.38% (n = 320,000); AID 2177;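 active = inhibition above the screen-wide mean plus 3 SD, limit set per campaign, cut at about 26% in these data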;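 note: 0% = LYPLA2 with DMSO and 100% = wells lacking LYPLA2 enzyme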
Target sequence (O95372 whole entry, looked up): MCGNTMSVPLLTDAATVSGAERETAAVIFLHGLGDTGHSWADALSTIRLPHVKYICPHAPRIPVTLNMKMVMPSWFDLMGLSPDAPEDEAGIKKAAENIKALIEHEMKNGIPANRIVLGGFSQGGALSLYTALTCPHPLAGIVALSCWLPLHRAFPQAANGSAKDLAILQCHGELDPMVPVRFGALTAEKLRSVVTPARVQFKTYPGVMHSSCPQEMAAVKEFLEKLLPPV
LYPLA1 inh = blocks human lysophospholipase 1, a PME1 counter-screen; O75608; recombinant LYPLA1, FP-Rh probe fluorescence polarization; inhibition, % at 5.9 µM; actives 0.16% (n = 320,000);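 active = inhibition above the mean of all tested compounds plus 3 SD, set per campaign, cut at about 14% in these data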;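 note: inhibitors block serine hydrolase probe labeling of LYPLA1 so polarization falls; 0% = enzyme with DMSO and 100% = wells lacking LYPLA1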
LYPLA1 conf = counter-screen for PME1 inhibitors: confirmation of human LYPLA1 inhibitors; shares compounds with LYPLA1 inh; recombinant LYPLA1, FP-Rh probe fluorescence polarization; inhibition, % at 5.9 µM; actives 69% (n = 480); AID 2233;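 active = mean inhibition across replicates above the hit cutoff set in the primary screen, cut at about 15% in these data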;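 note: loss of FP-Rh probe labeling of LYPLA1 seen as lower polarization; 0% = LYPLA1 with DMSO and 100% = wells lacking LYPLA1 enzyme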
LYPLA2 confirm = LYPLA2 (human) inhibition, confirmation counter-screen; shares compounds with LYPLA2 counter; recombinant LYPLA2, FP-Rh probe fluorescence polarization; inhibition, % at 5.9 µM; actives 72% (n = 1,100);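 active = mean inhibition across replicates above the hit cutoff set in the primary screen, cut at about 26% in these data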;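 note: blocked labeling of the enzyme by serine hydrolase FP-Rh probe lowers polarization; 0% = enzyme with DMSO and 100% = wells lacking LYPLA2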
LYPLA2 gel ABPP = LYPLA2 (human) inhibition, late stage results; inhibition, % at 20 µM; rhLYPLA2 in mouse brain proteome, gel ABPP FP-Rh; shares compounds with LYPLA2 counter; AID 652029; actives 30% (n = 150);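 active = inhibition of LYPLA2 enzyme probe labeling above about 50%, limit read from the data; inactive = inhibition below that limit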;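 note: loss of FP-Rh probe labeling of the LYPLA2 gel band measured as band density; 0% = DMSO only control band and 100% = blank gel background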
PREPL inh cf = human PREPL inhibition, confirmation; shares compounds with PREPL inh; actives 67% (n = 2,000); inhibition, % at 5.96 µM; recombinant PREPL, fluorescence polarization activity probe;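 note: 0% = protein with DMSO and 100% = wells lacking protein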
* marks the source's active call; other numbers are inactive results; / = not tested or not shown. Cut-off read from the data, not from the text of the source, unless noted: active = inhibition above about 43%; inactive = the rest.

SMILES	PME-1 inh	PREPL inh	GSTO1 counter	Fam108B counter	LYPLA2 counter	LYPLA1 inh	LYPLA1 conf	LYPLA2 confirm	others
O=C(Nc1ccccc1Cl)C(=O)c1cn(CC(=O)N2CCOCC2)c2ccccc12	-24	-3	-4	-17	-24	-13	/	/
C=CCn1c(SCC(=O)N2CCCC2=O)nc2sc(CC)cc2c1=O	37*	16	/	/	38*	21*	4	-3
Cc1cnn(Cc2cccnc2)c1N	-6	-2	1	2	0	-3	/	/
O=C(COc1ccc(Br)cc1)N1CCN(c2ccc([N+](=O)[O-])c(N3CCCCC3)c2)CC1	2	31	2	7	7	66*	76*	/
COc1ccc(OC)c(NC(=O)c2nc(-c3ccccc3)oc2C)c1	5	-2	4	2	-5	-1	/	/
O=C(O)c1ccccc1C1=Nc2ccc(O)cc2Oc2cc(O)ccc21	17	17	17	18	27*	19*	16*	0
COCc1c(C(=O)Nc2cccc(S(=O)(=O)N3CCCCC3)c2)oc2ccccc12	/	15	/	/	/	/	/	/
CCC1(C)Cc2c(sc3nnn(CC(=O)Nc4ccccc4C)c(=O)c23)CO1 (stereo not given)	3	4	4	-4	26	2	/	/
CC(C)(C)OC(=O)CC1(C#N)c2ccccc2C(Br)=CN1C(=O)c1ccccc1 (stereo not given)	-1	8	-7	-3	7	0	/	/
Cc1ccc2nc(-c3sc4nc(C)cc(C)c4c3N)[nH]c2c1	30*	73*	-2	4	9	15*	2	/	PREPL inh cf=37
O=C(O)c1cc(NN=C2c3ccccc3-c3ccccc32)ccc1Cl	35*	23	10	7	13	16*	16*	/
O=C(CCCCCCN1C(=O)c2ccccc2C1=O)N1CCC(c2ccccc2)C1 (stereo not given)	7	8	-3	4	76*	68*	68*	70*
CC(C)CNC(=O)COC(=O)c1cc(S(=O)(=O)N2CCCCC2)ccc1N1CCOCC1	3	12	7	8	-6	2	/	/
COc1nc(N)c(C#N)c(-c2ccc(N(C)CCC#N)cc2)c1C#N	13	8	6	2	-1	-1	/	/
Cc1[nH]c2ccccc2c1CC#N	-6	2	-8	-2	1	2	/	/
CC/C(=N\Nc1ccccc1[N+](=O)[O-])c1ccc(O)cc1	11	6	8	10	7	-3	/	/
Cc1cc(C)c2c(N)c(C(=O)Nc3ncc(C)s3)sc2n1	5	13	-15	-7	-6	28*	21*	/
O=C(O)Cc1ccc(O)c(O)c1	0	-9	7	1	0	0	/	/
CCOC(=O)CNC(=S)N(Cc1ccco1)Cc1ccccc1Cl	-1	-4	-3	0	5	0	/	/
CN(C)C=Nc1c(Br)cc(Br)c2nonc12	6	-5	6	12	-2	14*	-1	/
C[C@H](NC(=O)c1ccccc1Cl)C(=O)Nc1ccccc1F	-2	4	3	-3	5	-1	/	/
O=C1c2ccc(-c3ccc(F)cc3OCc3ccccc3)cc2S(=O)(=O)c2cccc(C(=O)N3CCN(c4ncc(Br)cn4)CC3)c21	/	18	/	/	/	/	/	/
O=C1CC2(CCN(C(=O)COc3ccc(Cl)cc3)CC2)Oc2ccccc21	1	-4	6	-1	20	16*	21*	/
O=C1NC(=O)c2cc(Oc3ccc([N+](=O)[O-])cc3)ccc21	0	-11	5	-1	30*	1	/	36*
CCNc1cc(O)ccc1C	31*	70*	/	/	40*	31*	15*	8	PREPL inh cf=15
SMILES	PME-1 inh	PREPL inh	GSTO1 counter	Fam108B counter	LYPLA2 counter	LYPLA1 inh	LYPLA1 conf	LYPLA2 confirm	others
C#CCOCCOCCOCCNc1nc(N2CCN(C(=O)CCCCCCCCCCNC(=O)[C@@H](CCC(=O)O)n3cc(CCCCCN)nn3)CC2)nc(N2CCN(C(=O)CCCCCCCCCCNC(=O)[C@H]([C@@H](C)CC)n3cc(CCCCCN)nn3)CC2)n1	-2	30	6	-1	18	3	/	/
CCOC(=O)c1cccc(NC(=O)c2ccc3c(c2)C(=O)N(CC2CCCO2)C3=O)c1 (stereo not given)	-10	-3	3	-4	3	28*	31*	/
O=C(CSc1nnc(-c2ccco2)o1)N1CCN(c2ccccc2)CC1	-1	-37	6	-1	4	20*	28*	/
COc1cc(S(=O)(=O)NCc2ccccc2)ccc1-n1cnnn1	4	3	2	-1	5	15*	2	/
O=C(c1ccc(S(=O)(=O)N2CCCCC2)cc1)N1CCN(CCN2C(=O)c3cccc4cccc(c34)C2=O)CC1	4	8	-1	3	35*	20*	42*	60*
CCCCCCN1C=CC(=C/C=C(\C#N)C(=O)OCC)C=C1	-8	26	-1	2	41*	25*	27*	35*
COc1ccc(N2CCN(C(=O)CNC(=O)c3nn(-c4ccc(OC)cc4)c(=O)c4ccccc34)CC2)cc1	1	16	4	-1	55*	22*	16*	60*	LYPLA2 gel ABPP=43
Cc1cc(NS(=O)(=O)c2ccc(Nc3nc(-c4sc(NC(=O)c5ccccc5)nc4C)cs3)cc2)no1	81*	66*	9	-9	59*	41*	37*	37*	PREPL inh cf=63*
O=c1[nH]c2ccc(Br)cc2c(-c2ccccc2)c1N1CCOCC1	3	3	4	3	5	2	/	/
CCOC(=O)C1CCCN(C(=O)c2ccc3nc(-c4cccc(OC)c4)oc3c2)C1 (stereo not given)	1	-16	-3	-5	56*	7	/	57*
COc1cccc(CNC(=O)CCCc2c[nH]c3ccccc23)c1	2	-15	2	-4	4	3	/	/
CC(=O)Nc1c(C)nn(-c2ccc([N+](=O)[O-])cc2)c1C	4	12	10	1	-4	-2	/	/
